NS1 function inh: influenza NS1 inhibition. AID 2326. Potency, µM (top dose mostly 46.1 µM). hit rate 0.4% among 270,000; also: actives are rising curves; nearly all actives have a fitted effect of over 50% in size
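A cell-based growth assay was used: compounds that relieve NS1-induced slow growth of budding yeast raise OD600. Assay medium was yeast nitrogen base with ammonium sulphate and -URA supplement, pH 6.0, with 2% galactose.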
Shiga toxin inh: Shiga toxin inhibition; Vero cells, Shiga toxin protein synthesis inhibition reporter; inhibition, % at 38.7 µM; hit rate 9.2% among 290,000; AID 2315; in the data active = inhibition mostly above about 28%, no sharp cut-off; inactive = mostly below about 43%
Cycloheximide cs: counter-screen for Shiga toxin inhibitors: cycloheximide protein synthesis inhibition; cell reporter, cycloheximide protein synthesis inhibition counterscreen; max response, %; hit rate 12% among 300,000; in the data active = max response mostly above about 13%, no sharp cut-off; inactive = mostly below about 14%; also: read at 38.3 µM for the half of the compounds with a filed dose
SARS PLpro yeast: SARS-CoV PLP inhibition in yeast; S. cerevisiae expressing SARS-CoV PLpro, growth rescue; Potency, µM (titrated, usually from 32.9 µM), actives largely listed as activators; hit rate 0.19% among 330,000; AID 485353; also: nearly all actives have a fitted effect of over 55% in size
Large screens that a line does not name were inactive. In the library only some 12% were active in any assay of this set; here they are far more common. Unless noted, calls follow the shape of the full dose curve.

CCCCCN(C(=O)NC(=O)Nn1cnnc1)S(C)(=O)=O	none
CCn1cc(C2=NC(CCSC)CO2)c2ccccc21 (centres undefined)	Cycloheximide cs 18 (no result: NS1 function inh)
CC(=O)c1ccc(S(=O)(=O)NCC(=O)N2CCN(C/C=C/c3ccccc3)CC2)cc1	none (no result: NS1 function inh, Shiga toxin inh, Cycloheximide cs)
CC(C)CC1(C)NC(=O)N(CC(=O)NC(=O)Nc2ccc3c(c2)OCCO3)C1=O (centres undefined)	Shiga toxin inh 48, Cycloheximide cs 58
OC1CCCN(Cc2ccc3c(c2)Cc2ccccc2-3)C1 (centres undefined)	Cycloheximide cs 16.0
COc1ccccc1C(=O)COC(=O)c1ccc(N(C)C)cc1	Shiga toxin inh 93.6, Cycloheximide cs 34.8 (no result: NS1 function inh)
C=C1c2ccccc2O[C@H](C(=O)OCC)[C@@H]1CC(C)(C)c1ccccc1	none (no result: NS1 function inh, SARS PLpro yeast)
Cc1ccc(CNC(=O)Cc2noc3ccccc23)cc1	Shiga toxin inh 51, Cycloheximide cs 33
Cc1ccc(C(=O)NCCc2cccs2)cc1	none
CCOC(=O)c1csc(NC(=O)c2ccc(OCC)cc2)n1	Shiga toxin inh 95, Cycloheximide cs 38
COc1ccccc1C1=NC(c2ccc(C)cc2)N=C1C (centres undefined)	Shiga toxin inh 131, Cycloheximide cs 39 (no result: NS1 function inh)
CC1CCc2c(sc3nc(CSc4n[nH]c(N)n4)[nH]c(=O)c23)C1 (centres undefined)	Shiga toxin inh 37.2
O=C(Nc1cccc(F)c1)c1c(O)c2ccccc2[nH]c1=O	Cycloheximide cs 23 (no result: Shiga toxin inh)
c1ccc(OCc2cc(-c3ccccc3)no2)cc1	Shiga toxin inh 76, Cycloheximide cs 53 (no result: NS1 function inh)
CC(N=Cc1c(O)c2ccccc2oc1=O)C(=O)O (centres undefined)	none (no result: NS1 function inh)
OCC#CCSc1nnc(-c2ccccc2Br)o1	Cycloheximide cs 27
c1ccc(-c2noc(C3CCC3)n2)nc1	Shiga toxin inh 50, Cycloheximide cs 28
CC(C)(C)n1nc2c(c1NC(=O)Cc1cccc3ccccc13)CS(=O)(=O)C2	none (no result: NS1 function inh)
O=C(NCC1CCCO1)c1ccc(N2CCCCC2)c([N+](=O)[O-])c1 (centres undefined)	Shiga toxin inh 44.5, Cycloheximide cs 43.0
CCCCCCCCNC(=O)c1cccnc1SCC(=O)Nc1ccc(OC)cc1OC	none
COc1ccc(C(=O)c2coc3ccc(O)c(CN4CCCC4)c23)cc1	none
Cc1ccc(C(=O)N/N=C(\CC(C)C)c2ccccc2)cc1	Shiga toxin inh 71, Cycloheximide cs 44
CC(C)(C)c1ccc(-c2csc(NNC3=NCCCCC3)n2)cc1	Cycloheximide cs 20.0
COc1ccc(C(=O)Nc2ccc(NC(=O)c3cccs3)cn2)cc1	Cycloheximide cs 20
Cc1ccc(C)c(N(C)S(=O)(=O)c2ccc3c(c2)oc(=O)n3C)c1	none
CCOC(=O)Cn1c(=O)oc2cc(S(=O)(=O)Nc3ccc(F)cc3)ccc21	none
O=C(c1cc(-c2ccccc2)on1)N1CCN(C(=O)c2ccco2)CC1	Cycloheximide cs 19
O=C(NC(=S)Nc1ccc(CN2CCOCC2)cc1)c1ccco1	Shiga toxin inh 33.6, Cycloheximide cs 30.9
O=C(Cc1ccc(F)cc1)OCn1nnc2ccccc2c1=O	none
Cc1cc(C(F)(F)F)c(C#N)c(SCC(=O)Nc2nc3ccccc3s2)n1	Shiga toxin inh 163, Cycloheximide cs 112
COCC(C)NC(=O)COCc1cc(-c2ccc3c(c2)OCO3)on1 (centres undefined)	none
COc1ccc(Oc2nc(-c3ccccn3)nc3ccccc23)cc1	Shiga toxin inh 56.0, Cycloheximide cs 48.2
CCC1CCCCN1C(=O)c1cc(COc2ccc(-n3cncn3)cc2)on1 (centres undefined)	none
COc1cccc(-c2nc(N3CCN(C)CC3)c3ccccc3n2)c1O	Cycloheximide cs 14
CCN(CC)S(=O)(=O)c1csc(C(=O)Nc2ccccn2)c1	Shiga toxin inh active, Cycloheximide cs 22
C=CCSc1nnc(-c2cccnc2)o1	Shiga toxin inh 22, Cycloheximide cs 15
COc1ccc(OCc2cc(-c3ccc(Cl)cc3)no2)cc1	none (no result: NS1 function inh)
O=C(CCc1ccccc1)N1CCCC1	none
CCc1nc2sc3c(c2c(=O)o1)CCCC3	none
COc1ccc(CCN(C)C(=O)c2cnc(C)cn2)cc1OC	none
CCC(=O)Nc1nnc(Cc2ccccc2)s1	none
O=C(Nc1ccc(N2CCCCC2)cc1)c1cccnc1	Shiga toxin inh 129, Cycloheximide cs 22
CC(C)c1ccc(NC(=O)COC(=O)C2=COCCO2)cc1	Cycloheximide cs 33
Cn1nnnc1SCC(=O)Nc1ccc(Oc2ccccc2)cc1	Cycloheximide cs 8.9
Cc1cc(C)n(C(C)CNC(=O)c2ccc3c(c2)OCO3)n1 (centres undefined)	none
CN(C)/C=N/c1ncc(C(=O)c2ccc3ccccc3c2)s1	Cycloheximide cs 33
Cc1ccc(-n2nc3ccc(N)cc3n2)cc1Cl	Shiga toxin inh 67, Cycloheximide cs 32
c1ccc(COc2ccc(CN3CCN(c4ccccn4)CC3)cc2)cc1	Shiga toxin inh 93, Cycloheximide cs 41
CCc1ccc(N2CC(C(=O)Nc3ccc(S(=O)(=O)NCC4CCCO4)cc3)CC2=O)cc1 (centres undefined)	none
C/C(=N\NC(=O)c1ccco1)c1cc2ccccc2o1	Shiga toxin inh 95, Cycloheximide cs 58
COc1cc(-c2nnc(COC(=O)c3c4c(nc5ccccc35)CCCC4)o2)cc(OC)c1OC	none
O=C(NCc1ccccn1)c1c(Cl)cccc1Cl	none
CCOC(=S)SCC(=O)Nc1nc(-c2ccc(Br)cc2)cs1	none
COc1ccc(/C=N/Nc2cc(C)nc(N3CCOCC3)n2)cc1OC	none
C(=C\c1nnc(-c2cccs2)o1)/c1ccccc1	Shiga toxin inh 71, Cycloheximide cs 63
Clc1ccc(-c2noc(/C=C/c3ccccc3)n2)cc1	none
CCCn1c(N)c(N(CCOC)C(=O)c2ccc([N+](=O)[O-])c(C)c2)c(=O)[nH]c1=O	NS1 function inh inconclusive
CCOC(=O)/C(C#N)=N/Nc1c(C)n(C)n(-c2ccccc2)c1=O	none (no result: NS1 function inh)
CC1CC(C)(C)Nc2ccc(OC(=O)c3ccco3)cc21 (centres undefined)	Shiga toxin inh 121, Cycloheximide cs 49
O=[N+]([O-])c1ccc(S(=O)(=O)N/N=C/c2cccs2)cc1	Shiga toxin inh 27, Cycloheximide cs 20
CCC(C)(C(=O)NC1CCCCC1)N(Cc1ccco1)C(=O)CNC(=O)c1ccccc1 (centres undefined)	Cycloheximide cs 31
CSc1nncn1/N=C/c1ccc2c(c1)OCO2	none
Cc1ccc(S(=O)(=O)NC(C)CCc2ccccc2)cc1C(N)=O (centres undefined)	none
O=C(Nc1cccc(O)c1)c1cc2nc(-c3ccccc3)cc(-c3ccccc3)n2n1	none (no result: SARS PLpro yeast)
O=C(O)c1ccccc1C(=O)NCc1ccc2c(c1)OCO2	none
C[C@@H]1CN(Cc2nc(-c3cnccn3)no2)C[C@H](C)O1	none
O=C(CNc1ccccc1OC(F)F)N1CCc2ccccc21	Shiga toxin inh 45.0, Cycloheximide cs 32.0 (no result: NS1 function inh)
O=C1Nc2ccc(Cl)cc2/C1=C/C1CC=CCC1 (centres undefined)	none
S=C(Nc1cccc2ccccc12)NC1CCCCC1	Shiga toxin inh 51, Cycloheximide cs 40 (no result: NS1 function inh)
O=C(Nc1ccccc1)c1ccc(OC(=O)c2ccccc2)cc1	none

Compound activity: PubChem, National Center for Advancing Translational Sciences (NCATS)
